Assay outcomes: PubChem BioAssay, National Center for Advancing Translational Sciences (NCATS)
Marburg entry inh: inhibitors of Marburg virus binding or cell entry; Marburg virus pseudotyped entry inhibition, cell reporter; Potency, µM (doses to about 37.8 µM), for inactives: top-dose activity change, negative = inhibition, usual class: inhibitors; 300,000 compounds, 1.8% hits; AID 540276; calls by dose curve; tested in HEK293 cells; also: potency is read from the fitted curve at half-maximal effect; % is scaled to controls: 0 for no effect and ±100 for the full control effect
Shiga toxin inh: Shiga toxin inhibition. Vero cells, Shiga toxin protein synthesis inhibition reporter. inhibition, % at 38.7 µM. 290,000 compounds, 9.2% hits. AID 2315; in the data active = inhibition mostly above about 28%, no sharp cut-off; inactive = mostly below about 43%; also: 0% is about no effect
Cycloheximide cs: counter-screen for Shiga toxin inhibitors: cycloheximide protein synthesis inhibition. cell reporter, cycloheximide protein synthesis inhibition counterscreen. 300,000 compounds, 12% hits. AID 2314. max response, %; in the data active = max response mostly above about 13%, no sharp cut-off; inactive = mostly below about 14%; also: read at 38.3 µM for the half of the compounds with a filed dose; 0% is about no effect
LASV entry inh: inhibitors of Lassa virus binding or cell entry; Lassa virus pseudotype entry inhibition, cell reporter; Potency, µM (series often up to 37.9 µM), inactives show top-dose activity change, negative = inhibition, most hits filed as inhibitors; 300,000 compounds, 1.2% hits; calls by dose curve; tested in HEK293 cells; also: potency is read from the fitted curve at half-maximal effect; % is scaled to controls: 0 for no effect and ±100 for the full control effect; nearly all actives have a fitted effect of over 50% in size
* marks the source's active call; other numbers are inactive results; [ ] = another dose, or the depositor's remark. Shown are actives, neighbours in structure and some others; about 12% of the full set was active somewhere.

Results for O=C(CNC(=O)C12CC3CC(CC(C3)C1)C2)N1CCN(S(=O)(=O)/C=C/c2ccccc2)CC1 ?
Marburg entry inh: -17%; Shiga toxin inh: -26; Cycloheximide cs: -4; LASV entry inh: inconclusive

Results for CC(C)(C)c1csc(NC(=O)CS(=O)(=O)c2ccccc2)n1 ?
Marburg entry inh: 3%[46.1 µM]; Shiga toxin inh: 127*; Cycloheximide cs: 39*; LASV entry inh: inconclusive

What do the screens show for `O=C(Nc1nnc(CCN2CCCCC2)s1)c1ccccc1`?
Marburg entry inh: 5%; Shiga toxin inh: 40; Cycloheximide cs: 33*; LASV entry inh: 13%

Results for CCOP(=O)(OCC)/C(=C/N1CCCCC1)NC(=O)c1ccccc1 ?
Marburg entry inh: 2%[46.1 µM]; Shiga toxin inh: 29; Cycloheximide cs: 13*; LASV entry inh: -5%

Results for CN(C)c1ccc(-c2ccc3c(=O)c4ccccc4n(C)c3c2)cn1 ?
Shiga toxin inh: 87*; Cycloheximide cs: 58*

What do the screens show for `CC1CC(C)CN(C(=O)COC(=O)CN2C(=O)c3ccccc3C2=O)C1` (centres undefined)?
Marburg entry inh: 6%[46.1 µM]; LASV entry inh: -1%[46.1 µM]

What do the screens show for `COc1cccc(Nc2nc(-c3sc(C)nc3C)cs2)c1`?
Shiga toxin inh: 62*; Cycloheximide cs: 42*

Results for O=C(CSc1ccccn1)Nc1ccc(Cl)c([N+](=O)[O-])c1 ?
Marburg entry inh: 7%; Shiga toxin inh: 30; Cycloheximide cs: 12; LASV entry inh: -4%

Results for Cc1cc(-c2nn(-c3ccccc3F)cc2CN2CCC(O)CC2)c(C)s1 ?
Shiga toxin inh: -5; Cycloheximide cs: -3

Results for COc1ccc(NC2=NCCCCC2)cc1 ?
Marburg entry inh: 3%; Shiga toxin inh: -6; Cycloheximide cs: -4; LASV entry inh: 16%

Results for O=C(Nc1ccc(Br)cc1)c1ccc2ncsc2c1 ?
Marburg entry inh: inconclusive; Shiga toxin inh: 89*; Cycloheximide cs: 50*; LASV entry inh: inconclusive

How did O=c1c2c(nc3n1CCCCC3)sc1c(O)c(Br)ccc12 do in these assays?
Marburg entry inh: inconclusive; Shiga toxin inh: 40; Cycloheximide cs: 16*; LASV entry inh: inconclusive

How did CCOC(=O)C/C(C)=N/NC(=O)Nc1ccccc1 do in these assays?
Marburg entry inh: 4%; Shiga toxin inh: active; Cycloheximide cs: 40*; LASV entry inh: 8%

Results for CCCC1CCC(c2nc(-c3cccnc3)no2)CC1 (centres undefined) ?
Marburg entry inh: inconclusive; Shiga toxin inh: 45; Cycloheximide cs: 62*; LASV entry inh: 13%

What do the screens show for `O=C(Nc1nc2ccccc2s1)C1=NN(c2ccccc2)C(=O)CC1`?
Marburg entry inh: 8%; Shiga toxin inh: active; Cycloheximide cs: 20*; LASV entry inh: -3%

Results for COC(=O)NNC(=O)c1ccc(C(C)(C)C)cc1 ?
Marburg entry inh: 6%; Shiga toxin inh: 23*; Cycloheximide cs: 30*; LASV entry inh: inconclusive

Results for Cc1nnc(NCc2ccc(F)cc2)c2c1nnn2Cc1ccccc1Cl ?
Marburg entry inh: inconclusive; LASV entry inh: -1%[46.1 µM]

What do the screens show for `Cc1ncoc1C(=O)N1CCc2c([nH]c3ccccc23)C1c1ccccc1F` (centres undefined)?
Marburg entry inh: inconclusive; Shiga toxin inh: 2; Cycloheximide cs: 1; LASV entry inh: -9%

How did CC(Sc1nc2ccccc2[nH]1)C(=O)NC1CCCCC1C (centres undefined) do in these assays?
Marburg entry inh: -24%; Shiga toxin inh: -11; Cycloheximide cs: -1; LASV entry inh: 3%

How did NS(=O)(=O)C#Cc1ccccc1 do in these assays?
Marburg entry inh: inconclusive; Shiga toxin inh: 15*; Cycloheximide cs: 26*; LASV entry inh: 5.8µM*

What do the screens show for `Cc1nn(Cc2c(Cl)cccc2Cl)c(C)c1N`?
Marburg entry inh: -22%; Shiga toxin inh: 4; Cycloheximide cs: -2; LASV entry inh: 1%

Results for COc1ccc(NS(=O)(=O)c2ccc(C)c(NC(=O)CNC(=O)c3ccco3)c2)cc1 ?
Marburg entry inh: 11%; LASV entry inh: -1%

Results for Cc1cc(C)n2nc(C(=O)Nc3nnc(C4CC4)s3)nc2n1 ?
Marburg entry inh: 18%; Shiga toxin inh: -18; Cycloheximide cs: -2; LASV entry inh: inconclusive

How did O=C(NNC(=O)c1ccccc1F)c1cccc(-n2cccc2)c1 do in these assays?
Marburg entry inh: 12%; LASV entry inh: 6%

Results for COC(=O)CCC(=O)Nc1cccc(Br)c1 ?
Marburg entry inh: 6%; Shiga toxin inh: -3; Cycloheximide cs: -3; LASV entry inh: 2%

What do the screens show for `O=C(/C=C/c1ccc(O)c(O)c1)c1ccccc1O`?
Marburg entry inh: -22%; Shiga toxin inh: 72*; Cycloheximide cs: 41*; LASV entry inh: -13%

Results for COC(=O)N1C(=O)[C@](c2ccccc2)(C2CCCCC2)N1C(=O)OC ?
Shiga toxin inh: 12; Cycloheximide cs: 16

How did CCOc1ccc2c(c1)C(c1cccs1)=NNC(c1cccnc1)=N2 do in these assays?
Marburg entry inh: -16%[46.1 µM]; Shiga toxin inh: 0; Cycloheximide cs: 10; LASV entry inh: -13%

How did COc1ccc(S(=O)(=O)N2CCC(Cc3ccccc3)CC2)cc1NC(C)=O do in these assays?
Shiga toxin inh: -3; Cycloheximide cs: -2

How did Cn1c(O)c(/C=C2\C=Nc3ccccc32)sc1=Nc1ccc(C(=O)O)cc1 do in these assays?
Shiga toxin inh: -34; Cycloheximide cs: 1

What do the screens show for `O=C(COc1ccc2ccccc2c1Br)N1CCCCC1`?
Shiga toxin inh: 89*; Cycloheximide cs: 62*

What do the screens show for `CCOc1ccc2cc(/C=C/C(=O)c3ccco3)c(Cl)nc2c1`?
Marburg entry inh: inconclusive; Shiga toxin inh: 27; Cycloheximide cs: 7; LASV entry inh: inconclusive

How did COC(=O)N1C(=O)[C@@](c2ccccc2)(C2CCCC2)N1C(=O)OC do in these assays?
Shiga toxin inh: 14; Cycloheximide cs: 18*

Results for CCCOc1ccc(C(=O)CCC(=O)OCC(=O)N2CC(=O)Nc3ccccc32)cc1 ?
Marburg entry inh: -7%; Shiga toxin inh: -7; Cycloheximide cs: 32*; LASV entry inh: 26%

Results for CC(C)n1c(N2CCN(C(=O)Nc3ccc(Cl)cc3)CC2)nc2ccccc21 ?
Shiga toxin inh: 34*; Cycloheximide cs: -1

How did C/C(=N/NC(=O)c1cc(C(C)C)[nH]n1)c1cccs1 do in these assays?
Marburg entry inh: inconclusive; Shiga toxin inh: 39; Cycloheximide cs: 16; LASV entry inh: inconclusive

Results for COc1ccc(C(=O)Nc2ccccc2C(=O)O)cc1Cl ?
Marburg entry inh: inconclusive; Shiga toxin inh: 66*; Cycloheximide cs: 27*; LASV entry inh: -9%

What do the screens show for `COC(=O)c1sccc1S(=O)(=O)N(CC(=O)NCc1ccc(F)cc1)c1ccccc1`?
LASV entry inh: -25%[46.1 µM]
